Source: PubChem BioAssay
Shown is part of a subset that was picked to be rich in hits.
Methyltransferases = Primary Screen for Target Class Profiling of Small Molecule Inhibitors of Methyltransferases; purified enzyme, MTase-Glo SAH luminescence; active compounds read low; calls only at 40 µM; hit rate 3.9% among 25,000; call rule not given here
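Each enzyme was reacted with SAM and its substrate, with compounds tested once at 40 uM; SAH formed was read by MTase-Glo luminescence.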
MTase-Glo counter = counter-screen for methyltransferase inhibitors: coupling enzymes without methyltransferase; shares compounds with Methyltransferases; MTase-Glo coupled enzymes, SAH conversion luminescence, no MTase; Potency, µM (series often up to 57.3 µM), inactives show at the top dose activity change, negative = inhibition, usual class: inhibitors; hit rate 6% among 180; active means well fitted inhibition curve with a large enough effect; inconclusive means small, poorly fitted or top-dose-only effect; further: potency means the concentration at half of the fitted maximal effect
Active calls of the source: *; i = inactive; u = inconclusive; + = active, no number; [ ] = another dose, or the depositor's remark. On the % scale 0 is the no-effect control and ±100 the full control effect.

SMILES	Methyltransferases	others
Cc1ccc(C)c(C(=O)Cn2nc3n(C)c(=O)c4ccc(C(=O)NC5CCCC5)cc4n3c2=O)c1	i
CSc1cccc(N2C(=O)c3cc(-c4cccs4)nn3CC2(C)C(=O)NC2CCCCC2)c1 (stereo not drawn)	i
CCOc1ccc(CN2C(=O)c3ccc(-c4ccccc4)n3CC2(C)C(=O)NC2CCCC2)cc1 (stereo not drawn)	i
COc1cc(CO)cc(OC)c1O[C@@H]1O[C@H](CO)[C@@H](O)[C@H](O)[C@H]1O	i
CCCn1c(=O)c2ccc(C(=O)NC3CCCC3)cc2n2c(=O)n(Cc3cccc(C)c3)nc12	i
OC[C@H]1O[C@@H](O[C@H]2[C@H](OCc3ccccc3)O[C@H](CO[C@@H]3OC[C@@H](O)[C@H](O)[C@H]3O)[C@@H](O)[C@@H]2O)[C@H](O)[C@@H](O)[C@@H]1O	i
COc1ccc(CNC(=O)c2cc3n(n2)CC(C)(C(=O)NCCC(C)C)N(C)C3=O)c(OC)c1 (stereo not drawn)	i
CC1=CCC2C(C)(C)CCCC2(C)C1CC12OC1C(O)C(CO)=CC2O (stereo not drawn)	i
O=C(N[C@H](C1CCNCC1)C1CC(O)C1)c1ccc2nccnc2c1 (stereo partly drawn)	+	MTase-Glo counter=3%
CC(=O)c1c(C)cc(O[C@@H]2O[C@H](CO)[C@@H](O)[C@H](O)[C@H]2O)cc1O	i
CCCn1c(=O)c2ccc(C(=O)NCC(C)C)cc2n2c(SCC(=O)Nc3cccc(C)c3)nnc12	i
COc1ccc(CN2C(=O)c3nc4ccccc4n3CC2(C)C(=O)NCCC(C)C)cc1 (stereo not drawn)	i
CCCN1C(=O)c2c(C(=O)NCc3cccc(C)c3)ncn2CC1(C)C(=O)NCc1ccccc1 (stereo not drawn)	i
O=C(CCc1nnc2n(Cc3ccc(Cl)cc3)c(=O)c3ccccc3n12)N1CCN(C2CCCCC2)CC1	i
COCCNC(=O)CCc1nnc2n(Cc3ccc(Cl)cc3)c(=O)c3ccccc3n12	i
CCCn1c(=O)c2ccc(Cl)cc2n2c(SCC(=O)Nc3ccc(F)cc3)nnc12	i
CN1CCC(N2CC[C@H](c3nc4ccccc4[nH]3)C2)CC1	+	MTase-Glo counter=-2%[114 µM]
CCCN1C(=O)c2c(C(=O)NCCc3ccc(C)cc3)ncn2CC1(C)C(=O)NCc1ccc(F)cc1 (stereo not drawn)	i
CCCCOC(=O)COc1ccc2c(-c3ccccc3)cc(=O)oc2c1	i
CC(C)OCCCn1c(=O)c2ccccc2n2c(CCC(=O)NC3CCCCC3)nnc12	i
Cc1cnc(Nc2cccc(CN3CCOCC3)c2)nc1Nc1cccc(S(=O)(=O)NC(C)(C)C)c1	i
O=C1COc2ccc(-c3cccc(O)c3)nc2CN1Cc1ccc(C(F)(F)F)cc1	+	MTase-Glo counter=2%[85.7 µM]
Cc1noc(C)c1-c1cc2c(cc(C)n2C)c(N2CCN(c3ccccn3)CC2)n1	i
COC(=O)C1=COC(O[C@@H]2O[C@H](CO)[C@@H](O)[C@H](O)[C@H]2O)C2C(C)C(=O)CC12 (stereo partly drawn)	i
CCN1C(=O)c2c(C(=O)NCc3ccc(OC)c(OC)c3)ncn2CC1(C)C(=O)NC1CCCC1 (stereo not drawn)	i
SMILES	Methyltransferases	others
CCCSCCCN1C(=O)c2nc3ccccc3n2CC1(C)C(=O)NC1CCCC1 (stereo not drawn)	i
Cc1cc2[nH]c(=O)[nH]c2cc1S(=O)(=O)N1CCCCC1	i
COc1cc(C(=O)N2CCC(N3CCN(C)CC3)CC2)ccc1Nc1ncc2c(n1)N(C)c1ccccc1C(=O)N2C	i
CCCn1c(=O)c2ccc(C(=O)NC(C)C)cc2n2c(SCC(=O)c3ccc(OC)cc3)nnc12	i
COc1cccc(N2C(=O)NC(=NC3CCCC3)C23CCN(Cc2ccccc2)C3)c1 (stereo not drawn)	i
CNCCCN1c2ccccc2CCc2ccccc21	i
Cc1ccccc1NC(=O)Cn1nc2n(CCC(C)C)c(=O)c3ccc(C(=O)NCC(C)C)cc3n2c1=O	i
O=C(C1CCCN1C(=O)c1ccccc1Cl)N1CCC(c2nc3ccncc3[nH]2)CC1 (stereo not drawn)	i
CNC(=O)NCCc1ncc(C)n1C1CCCCCCC1	+	MTase-Glo counter=0%
COc1ccc(CNc2cc3c(cn2)CN(C)CCN3)cc1OC	+	MTase-Glo counter=0%[85.7 µM]
O=C(Nc1nn(Cc2ccccc2)c2cccc(N3CCOCC3)c12)C1CCC1	i
CCCCCNc1nc2c(-c3ccc(C)cc3)nnn2c2ccccc12	i
O=C(Nc1ccc2c(N3CCCC3)ncnc2c1)c1cc(F)ccc1Cl	+	MTase-Glo counter=-2%
CC(C)CCNC(=O)C1(C)Cn2nc(C(C)(C)C)cc2C(=O)N1Cc1ccccc1Cl (stereo not drawn)	i
CNc1nccnc1-c1cccc(CN2CCOCC2)c1	i
NC(=O)c1cnc(-c2ccc(C3(N)CCC3)cc2)c(-c2ccccc2)c1	+
O=C(Cc1ccsc1)Nc1ccc2c(N3CCCC3)ncnc2c1	+	MTase-Glo counter=0%
COc1ccc(NS(=O)(=O)c2cc3c(cc2Cl)n(C)c(=O)n3C)cc1OC	i
CC(C)Cn1c(=O)c2ccc(C(=O)NC3CCCCC3)cc2n2c(SCC(=O)NC(C)C)nnc12	i
CCc1cc2c(cc3n2CC(C)(C(=O)NC2CCCCCC2)N(CCN2CCCC2)C3=O)s1 (stereo not drawn)	i
CN(Cc1ccccc1)C1(C(=O)NC2CCC(O)CC2)Cc2ccccc2C1 (stereo not drawn)	+	MTase-Glo counter=-24%
COc1ccc(CN2CCCC(COc3ccccc3C(=O)NC3CC3)C2)c(OC)c1 (stereo not drawn)	+	MTase-Glo counter=-5%
Cc1cnc(CCNC(=O)c2n[nH]c(=O)c3ccccc23)n1C1CCCCC1	+	MTase-Glo counter=-6%
COc1cccc(N2C(=O)NC(=NC3CCCCC3)C23CCCN(CC2CCCCC2)C3)c1 (stereo not drawn)	+	MTase-Glo counter=3%
CN1C(=O)c2cc(C(=O)NCCCN3CCCC3)nn2CC1(C)C(=O)NC1CCCCCC1 (stereo not drawn)	i
SMILES	Methyltransferases	others
O=C(CCc1nnc2n(Cc3ccc(Cl)cc3)c(=O)c3ccccc3n12)N1CCN(c2ccc(F)cc2)CC1	i
Cc1cnc(CCNC(=O)c2cccs2)n1C1CCC1	+	MTase-Glo counter=3%
O=C(NC1CCCCC1)c1ccc2c(=O)nc3c(-c4ccc(Cl)cc4)n[nH]n3c2c1	i
Cn1c(=O)c(-c2c(Cl)cccc2Cl)cc2cnc(Nc3ccc(N4CCOCC4)cc3)nc21	i
Cc1ccc(N2C(=O)CSc3c(c4ccccc4n3C)C2C(=O)NCCCOC(C)C)cc1C (stereo not drawn)	i
COc1ccc(OC)c(CCN2C(=O)c3cc4occc4n3CC2(C)C(=O)NC2CCCCC2)c1 (stereo not drawn)	i
COCCn1ncc(N2CCC(C(=O)NCCCN3CCC(N4CCCCC4)CC3)C2)cc1=O (stereo not drawn)	i
C=Cc1ccc(O[C@@H]2O[C@H](CO[C@@H]3O[C@@H](C)[C@H](O)[C@@H](O)[C@H]3O)[C@@H](O)[C@H](O)[C@H]2O)cc1	i
Cc1cc(C)c(CNC(=O)c2cc(-c3cnn(C)c3C)cc3c2OCCN3C)c(=O)[nH]1	+	MTase-Glo counter=-6%[85.7 µM]
Cc1cc2c(cc1Cl)N(C(=O)Nc1ccc(Oc3cccnc3C)nc1)CC2	i
CC(C(=O)NCc1cccc(Cl)c1)n1ccc2cc(S(=O)(=O)N3CCCCC3)ccc21 (stereo not drawn)	i
